Screening data (PubChem)
Only some compounds are listed: those with a hit (about 2.8% of all), similar ones and a draw of the others.
HIF-2a block: HIF-2a inhibition; actives 0.72% (n = 360,000); 786-0 RCC cells HIF-2a reporter, luciferase luminescence, overnight; AID 624352; inhibition, % at 18.8 µM;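 active means inhibition of the luminescence signal of 40% or more relative to plate controls, in a single-dose primary screen at 18.75 µM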
Peg3 prom inh: Peg3 promoter activity inhibition; inhibition, % at 20 µM; actives 1.7% (n = 360,000); HeLa PEG-Prom luciferase reporter, luminescence, overnight;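 active means inhibition of at least 50% at 20 µM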
EBV LMP1 NFkB: Epstein-Barr LMP1 NF-kappaB reporter inhibition | LMP1-induced NF-kappaB luciferase reporter cells, luminescence | inhibition, % at 12.5 µM | actives 0.69% (n = 350,000); in the data active means inhibition above about 41%;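 further: 0% = neutral control wells and 100% = reference inhibitor control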
PAX8 reporter: PAX8 transcriptional activity inhibition; RMG-I TPO-luciferase reporter, SteadyGlo, 24 h; inhibition, % at 12.6 µM; actives 1.2% (n = 360,000);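 active means mean replicate inhibition at least 60% with every replicate also reaching 60%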;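 further: luciferase light reporting Pax8 driven TPO promoter activity; plate controls were median of neutral control wells for no effect and mitoxantrone controls for full effect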
MITF TRPM1 inh: reduces MITF-dependent TRPM1 promoter luciferase signal | SK-MEL-5 TRPM1 promoter luciferase, 24 h | inhibition, % at 12.5 µM | actives 0.83% (n = 330,000) | AID 488899;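 active means mean inhibition across replicates of 60% or more, whatever share of single replicates reaches that level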
Shn3 inh set2: inhibitors of Schnurri-3 3'UTR reporter in osteoblasts; inhibition, % at 12.5 µM; Clone20 osteoblast Shn3 3'UTR firefly luciferase, 24 h; actives 0.52% (n = 360,000);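 active means mean inhibition of at least 75% with every replicate also reaching 75%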;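 further: 0% = median of neutral control wells and 100% = pilot-screen positive control compound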
Active calls of the source: *; . = not tested or not shown; ! = not active in a repeat.

SMILES	HIF-2a block	Peg3 prom inh	EBV LMP1 NFkB	PAX8 reporter	MITF TRPM1 inh	Shn3 inh set2
O=C(/C=C/c1ccc(O)c(O)c1)OCCc1ccccc1	-118	-238	-22	-14	-71	95*
C[C@@H]1CN([C@H](C)CO)C(=O)c2cc(NS(=O)(=O)c3ccccc3)ccc2O[C@H]1CN(C)C(=O)Nc1ccccc1	.	.	.	3	.	.
NC(N)=N/N=C(\N=Nc1ccccc1)c1cccc2cccnc12	17	-12	3	3	3	21
CN(C[C@H]1N[C@@H](CO)[C@@H]1c1ccc(-c2cccc(F)c2)cc1)S(C)(=O)=O	.	.	.	100*	.	.
C[C@@H]1CCCCO[C@@H](CN(C)S(=O)(=O)c2ccccc2)[C@@H](C)CN([C@H](C)CO)C(=O)c2cc(NC(=O)Nc3ccc(C(F)(F)F)cc3)ccc2O1	.	.	.	-4	.	.
COc1ccc(C(C(=O)NC2CCCC2)N(C(=O)c2snc(-c3ccc(F)cc3)c2N)c2cccc(F)c2)cc1 (stereo not given)	4	51*	-68	6	19	4
Cc1c(N=Cc2cc(Br)cc(Br)c2O)cccc1C(=O)O	-5	8	68*	-13	-9	-3
Cc1ccccc1-c1ccc([C@H]2[C@H](CO)N3CCCCN(S(=O)(=O)c4cn(C)cn4)C[C@@H]23)cc1	.	.	.	-9	.	.
CCOc1ccccc1NS(=O)(=O)c1ccc(-c2cnc(C3CC3)o2)cc1	38	3	3	76*	56	39
CCC1(O)C(=O)OCc2c1cc1n(c2=O)Cc2cc3c(N)cccc3nc2-1 (stereo not given)	37	69*	73*	110*	72*	12
COC(=O)C[C@@H]1CC[C@H]2[C@@H](COc3ccc(NS(=O)(=O)c4cccc(F)c4)cc3C(=O)N2C)O1	.	.	.	-6	.	.
CN(C[C@H]1N[C@@H](CO)[C@@H]1c1ccc(C2=CCCC2)cc1)C(=O)c1cccc(F)c1	.	.	.	111*	.	.
CCOC(=O)N1C(=O)[C@@](CC)(c2ccccc2)N1C(=O)OCC	19	34	5	27	75*	-10
COc1ccc(/C=C/C(=O)NC(=S)NNC(=O)c2cnccn2)cc1	1	52*	30	25	47	94*
COc1ccccc1-c1ccc2c(c1)O[C@@H](CN(C)C(=O)c1cccnc1)[C@H](C)CN([C@@H](C)CO)S2(=O)=O	.	.	.	-6	.	.
COc1cccc(-c2ccc(C3[C@@H]4CN(C(=O)C5CC5)C[C@H]3N4)cc2)c1 (stereo not given in full)	.	.	.	80*!	.	.
O=C(Nc1ccc(OCc2ccccc2)cc1)c1cccnc1	-107	-54	-19	.	-41	-16
CCOc1ccc(OCC(=O)Nc2nccs2)cc1	38	59*	43*	.	52	8
C[C@H]1CN([C@@H](C)CO)C(=O)c2c(c3ccccc3n2C)-c2ccccc2CO[C@@H]1CN(C)S(=O)(=O)c1ccc([N+](=O)[O-])cc1	.	.	.	23	.	.
COc1ccc(Cl)cc1C(Nc1cccnc1)c1ccc2cccnc2c1O (stereo not given)	32	35	9	25	29	78
COc1ccccc1CNS(=O)(=O)c1ccc(-c2cnc(C3CC3)o2)cc1	7	10	45*	34	10	27
Clc1ccccc1/C=N/Nc1cc(N2CCOCC2)ncn1	-164	-118	-25	-36	-59	-117
CCOc1ccc2c(c1)C(=NNC(=O)c1ccncc1)c1cc(OCC)ccc1-2	-126	55*	11	-38	0	-8
CC(NNC(=S)N1CCCCCC1)c1ccc2ccccc2n1 (stereo not given)	-184	-93	.	81*	.	45
CCCC(=O)Nc1ccc(-c2csc(N/N=C\c3ccncc3)n2)cc1	-174	68*	26	6	1	-4
SMILES	HIF-2a block	Peg3 prom inh	EBV LMP1 NFkB	PAX8 reporter	MITF TRPM1 inh	Shn3 inh set2
CC=Cc1ccc2n(c1=O)C[C@H]1[C@H](CO)[C@@H](C(=O)N(C)C)N(CC3CCCCC3)[C@@H]21 (mixture of isomers)	.	.	.	-5	.	.
CC(C)N(C(=O)[C@H]1C[C@H](CC(=O)NCCCN(C)C)C(=O)N2CCc3c([nH]c4ccc(Cl)cc34)[C@]12C)C(C)C	-25	40	6	22	-12	15
Cc1ccc(-n2c(C)cc(C(=O)COC(=O)C3=NNC(=O)CC3)c2C)cc1	50*	-1	-2	.	9	15
O=C(C[C@@H]1CC[C@@H](NC(=O)C2CCC2)[C@H](CO)O1)NC1CCC1	.	.	.	1	.	.
Nc1ncnc(Sc2ncccn2)c1[N+](=O)[O-]	30	101*	-57	1	79*	-13
C[C@H]1CCC/C=C/[C@@H]2C[C@H](O)C[C@H]2[C@H](O)[C@H](S(=O)c2ccc(O)cc2)CC(=O)O1 (stereo not given in full)	29	52*	-60	111*	83*	87*
CNC(=O)c1ccc(-c2cc3onc(-c4ccccc4)c3c(=O)n2C)cc1	-252	-262	-4	-108	-92	-48
Cc1cccc2c(C(=O)O)cc(-c3cccnc3)nc12	18	7	4	66*	2	-4
Cc1ccnc(NC(=O)Cc2ccc(-c3ccccc3)cc2)c1	-431	98*	-335	-9	-46	-435
OCCN1CCN(CC(O)COc2ccc(C34CC5CC(CC(C5)C3)C4)cc2)CC1 (stereo not given)	7	114*	-9	19	22	-8
c1nc(N2CCOCC2)c2c3c(sc2n1)CCCC3	24	13	18	.	-7	17
COc1ccc(CN(C)C[C@@H]2OCCCC[C@@H](C)Oc3ccc(NS(=O)(=O)c4ccc(OC)cc4)cc3C(=O)N([C@H](C)CO)C[C@H]2C)cc1	.	.	.	-3	.	.
COc1ccc(S(=O)(=O)N(C)C[C@H]2OCCCC[C@@H](C)Oc3ccc(NC(=O)C4CCCCC4)cc3C(=O)N([C@@H](C)CO)C[C@H]2C)cc1	.	.	.	-6	.	.
Cc1noc(C)c1S(=O)(=O)N(C)C[C@H]1OCCCC[C@@H](C)Oc2ccc(NS(=O)(=O)c3ccc(F)cc3)cc2C(=O)N([C@H](C)CO)C[C@@H]1C	.	.	.	-38	.	.
CO[C@@H]1CN(C)C(=O)c2cc(NC(=O)c3ccccc3)ccc2OC[C@H](C)NC[C@H]1C	.	.	.	7	.	.
COCCCN(Cc1cc(OC)c(OC)c(OC)c1)C(=S)Nc1cccc(Cl)c1	4	13	5	25	.	82*
C[C@@H]1CN([C@H](C)CO)C(=O)Cc2cc(NS(=O)(=O)c3cn(C)cn3)ccc2O[C@@H]1CN(C)S(=O)(=O)c1ccc(Cl)cc1	.	.	.	-12	.	.
